Results on 21 compounds are retold here after PubChem BioAssay (NCI).

Test [1] in a line: NCI Yeast Anticancer Drug Screen. Data for the rad50 strain (AID 155).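 Also: 0% = growth of vehicle-only cultures of the same strain.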 The note with it: S. cerevisiae rad50 strain growth inhibition; at 50.0 µM; hits give high values. The essentials:
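Cells are treated with compound, grown, and their growth is then scored against vehicle-only cultures of the same repair-deficient yeast strain.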

Test [2] in a line: NCI Yeast Anticancer Drug Screen. Data for the mec2-1 strain (AID 157). The note with it: S. cerevisiae mec2-1 strain, at 50.0 µM, hits give high values. The procedure, abridged: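 Compounds were applied to mec2-1 yeast cells. Their growth was then compared with that of vehicle-treated cultures to give growth inhibition.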
The nature of test [3]: NCI Yeast Anticancer Drug Screen. Data for the sgs1 mgt1 strain (AID 161).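 Also: 0% = growth of cultures given vehicle only.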 Conditions: S. cerevisiae sgs1 mgt1 strain, at 50.0 µM, hits give high values. The essentials: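 Yeast cells carrying a defined DNA-repair defect were exposed to test compounds. Growth inhibition was measured relative to vehicle-treated controls.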
Test [4] can be described thus: NCI Yeast Anticancer Drug Screen. Data for the cln2 rad14 strain (AID 165).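 Also: 0% = growth equal to vehicle treated cultures.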 The note with it: S. cerevisiae cln2 rad14 strain, at 50.0 µM, hits give high values. The procedure, abridged: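 Strain: cln2 rad14 yeast, altered in cell cycle control and DNA damage repair. Read-out: growth inhibition vs vehicle.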
Test [5] in a line: NCI Yeast Anticancer Drug Screen. Data for the bub3 strain (AID 167). Conditions: S. cerevisiae bub3 mutant strain, at 50.0 µM, hits give high values. The procedure, abridged:
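Part of a panel of yeast mutants defective in DNA damage repair or cell cycle regulation. Each strain is grown with compound, and inhibition is calculated relative to solvent-treated cultures.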

Test [6] is described as follows: NCI Yeast Anticancer Drug Screen. Data for the mlh1 rad18 strain (AID 175). Conditions: S. cerevisiae mlh1 rad18 strain growth inhibition; at 50.0 µM; hits give high values. The essentials:
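A repair-deficient yeast strain is exposed to test compound, and growth is scored relative to vehicle-treated controls.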

Molecules are shown by their SMILES. The panel holds about 79,000 compounds, 15% with a hit somewhere; the sample as a whole holds those more often. Values without a mark were called inactive. Calls of active or inactive are those of the source. Rule as the data show it: active = growth inhibition above about 70%; inactive = the rest.

Turning to `Cc1ccc(NC(=S)NC(Cc2ccccc2)c2ccccc2)cc1` (stereo unspecified), the growth inhibition was 78.8% (active) in test [1]; 79.2% (active) in test [2]; -1.05% in test [3]; 78.5% (active) in test [4]; 90% (active) in test [5]; 85.2% (active) in test [6].

`Cc1cc(C)c(C(=O)/C=C(\N)C(=O)c2c(C)cc(C)cc2C)c(C)c1`: the growth inhibition is -7.05% in test [1]; 0% in test [2]; 2.75% in test [3]; 14.7% in test [4]; 27.1% in test [5]; 4.75% in test [6].

In the case of `O=C1c2ccccc2C(O)N1CCc1c[nH]c2ccccc12` (stereo unspecified), the growth inhibition in test [1] was 12.4%; in test [2] it was -24.1%; in test [3], -12.1%; in test [4], 8.2%; in test [5], 1.3%; in test [6] it was -10.9%.

`BrC12CC3CC(CC(C3)C1)C2`: the growth inhibition was 21.8% in test [1]; 13.1% in test [2]; 9.4% in test [3]; 11.1% in test [4]; 9.25% in test [5]; 12.8% in test [6].

For `CCCC(C)(CC)C(=O)O` (stereo unspecified), the growth inhibition was 7.45% in test [1]; -14.8% in test [2]; 14.4% in test [3]; -10.3% in test [4]; 1.95% in test [5]; 34.8% in test [6].

For the compound `Clc1nnc(-c2ccccc2)s1`, the growth inhibition in test [1] is 2.3%; in test [2], 2.85%; in test [3], 19.9%; in test [4], 7.85%; in test [5] it was 8.2%; in test [6], 9.5%.

Turning to `CC(C)=NOCCC#N`, the growth inhibition was 22.5% in test [1]; -0.05% in test [2]; -4.8% in test [3]; -16.6% in test [4]; 8.35% in test [5]; -14.3% in test [6].

In the case of `FC(F)(F)c1ccc(C=NC23CC4CC(CC(C4)C2)C3)cc1`, the growth inhibition in test [1] is -8.85%; in test [2], -9%; in test [3], -16.2%; in test [4], -27.1%; in test [5], -18.9%; in test [6] it was -30.9%.

`CCCc1nc(CCC)nc(CCC)n1`: the growth inhibition is -13.8% in test [1]; -5.35% in test [2]; -10.2% in test [3]; -6.5% in test [4]; 5.55% in test [5]; -14.7% in test [6].

Take `CC(C)OC(=O)CCCCCc1ccccc1`: the growth inhibition in test [1] is 6%; in test [2] it was -2.7%; in test [3] it was -29.1%; in test [4], 7.85%; in test [5], 2.1%; in test [6], -8.4%.

On to `CC(=O)Nc1cc2cc(NC=C(C#N)C#N)ccc2oc1=O`, for which the growth inhibition is -1.8% in test [1]; -27.3% in test [2]; 14.1% in test [3]; 15.9% in test [4]; 18.3% in test [5]; -2.5% in test [6].

As for `CC(=O)N(C)CC(c1c(C)[nH]c2ccccc12)c1c(C)[nH]c2ccccc12`, the growth inhibition in test [1] was 15.3%; in test [2] it was -12.3%; in test [3], 2.2%; in test [4] it was -4%; in test [5], 18%; in test [6], 40.7%.

As for `COc1cc(/C=N/n2c(C)cc(C)c(C#N)c2=O)cc(OC)c1OC`, the growth inhibition is -11.9% in test [1]; 12.9% in test [2]; -3.4% in test [3]; 9.1% in test [4]; -1.05% in test [5]; -25.4% in test [6].

For the compound `CCOC(=O)c1[nH]n(-c2ccccc2)c(=O)c1/C=N/C(=S)Nc1c(CC)cccc1CC`, the growth inhibition in test [1] is -18.1%; in test [2] it was -29.2%; in test [3] it was -18.2%; in test [4], -13.2%; in test [5] it was -8.25%; in test [6], -15.1%.

For the compound `O=C(NN=C1CCCCC1)NN=C1CCCCC1`, the growth inhibition is -40.2% in test [1]; -10.8% in test [2]; -29.2% in test [3]; -2.4% in test [4]; -6.55% in test [5]; -0.4% in test [6].

With `COc1cc(=O)[nH]c(-c2ccccc2)c1OC`, the growth inhibition in test [1] was -3.55%; in test [2] it was 3.95%; in test [3] it was 9%; in test [4] it was -5.05%; in test [5], 7.7%; in test [6], 0.05%.

As to `Cc1cccc(NC(=O)O/N=C(\Cl)C(C)C)c1`, the growth inhibition is -13.8% in test [1]; -34.9% in test [2]; 70% in test [3]; 0.4% in test [4]; 35.4% in test [5]; -43.4% in test [6].

Consider `O=P(O)(O)CN1CCN(CP(=O)(O)O)CCN(CP(=O)(O)O)CCN(CP(=O)(O)O)CC1`, for which the growth inhibition in test [1] was -39.9%; in test [2] it was -16.8%; in test [3] it was -8.75%; in test [4], 12.1%; in test [5] it was -0.05%; in test [6], -19.1%.

On to `CN(c1ccccc1)c1cc2c(cc1[N+](=O)[O-])no[n+]2[O-]`, for which the growth inhibition was 97.8% (active) in test [1]; 98.7% (active) in test [2]; 98.3% (active) in test [3]; 98% (active) in test [4]; 98.2% (active) in test [5]; 98.8% (active) in test [6].

For `CCOc1c(Cl)cc(Cl)cc1C(c1ccc(Cl)cc1S(=O)(=O)O)c1cc(Cl)cc(Cl)c1OCC`, the growth inhibition in test [1] is 99.2% (active); in test [2], 99.3% (active); in test [3] it was 99.6% (active); in test [4] it was 98% (active); in test [5], 99% (active); in test [6] it was 99.2% (active).

`O=c1c(Br)nn(C(c2ccccc2)c2ccccc2)c(=O)n1C(c1ccccc1)c1ccccc1`: the growth inhibition in test [1] is 23.1%; in test [2], 2.25%; in test [3], 10.1%; in test [4] it was 15.8%; in test [5], 3.6%; in test [6], 13.1%.
